Measurements reported in publication PMC5515408, “Sequence-specific DNA binding by MYC/MAX to low-affinity non-E-box motifs”.
The full ranking holds about 4,500 sequences; the median of “log2 normalized fluorescence” is about -0.34, and the highest 2% start at about 3.3. The sample holds the highest values, similar sequences and a random draw of the others, so the mix is not that of the screen.

Target: MAX:MAX (p21) (human, UniProt P61244-2 1-151)
Test: protein-binding microarray (anti-MAX antibody); PBM: 15 mM Tris-HCl pH 7.5, 100 mM KCl, 0.075% NP40, 7.5 mM beta-mercaptoethanol, 375 ng/ul BSA, 8 ng/ul poly(dA-dT):(dA-dT), 550 ng complex, 60 min, room tempe; high values mean tight binding
Settings: protein: recombinant; tags: 6xHis; chain copies: 2; label: 3' end of printed strand (linker) attached to glass slide; dsDNA, one strand shown
In short: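 Binding is reported as log2 normalized fluorescence. Recombinant His-tagged human MYC:MAX or MAX:MAX dimers expressed in E. coli (550 ng) were incubated with a custom Agilent glass array for 60 min at room temperature in Tris-KCl buffer, pH 7.5, containing NP40, BSA and poly(dA-dT) competitor. The array carried ~5000 unique 12-nt sequences, each spotted in triplicate and made double-stranded by primer extension, and bound protein was detected with anti-MAX and secondary antibodies and scanned at 543 nm.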

Sequence of MAX:MAX (p21) (P61244 other isoform, or with tags, fused parts or gaps): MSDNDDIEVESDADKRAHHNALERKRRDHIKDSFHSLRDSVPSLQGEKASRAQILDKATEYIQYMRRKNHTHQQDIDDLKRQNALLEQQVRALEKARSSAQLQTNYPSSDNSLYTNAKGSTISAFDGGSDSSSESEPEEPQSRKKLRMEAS

Sequence	binding signal
CCGGCTGATTGGATGTATTAATAGCTAAGATTACTATATCGACG	-0.659 log2 normalized fluorescence
CCGGCCTTCACGTGGTATTAATAGCTAAGATTACTATATCGACG	3.1 log2 normalized fluorescence
CCGGCCGACACGTGTTATTAATAGCTAAGATTACTATATCGACG	3.4 log2 normalized fluorescence
CCGGCCACCACGTGGTATTAATAGCTAAGATTACTATATCGACG	3.24 log2 normalized fluorescence
CCGGCTGAGGCGGCGTATTAATAGCTAAGATTACTATATCGACG	-0.641 log2 normalized fluorescence
CCGGCTGACGGTTCGTATTAATAGCTAAGATTACTATATCGACG	-0.498 log2 normalized fluorescence
CCGGCTGATTACGTGTATTAATAGCTAAGATTACTATATCGACG	0.238 log2 normalized fluorescence
CCGGCTTACACATGGTATTAATAGCTAAGATTACTATATCGACG	3.16 log2 normalized fluorescence
CCGGCTGTCACGTGATATTAATAGCTAAGATTACTATATCGACG	3.2 log2 normalized fluorescence
CCGGCTGGCACCTGGTTTTAATAGCTAAGATTACTATATCGACG	1.82 log2 normalized fluorescence
CCGGCTAACGCGTGGTATTAATAGCTAAGATTACTATATCGACG	3.26 log2 normalized fluorescence
CCGGCAAACACGTTGTATTAATAGCTAAGATTACTATATCGACG	3.31 log2 normalized fluorescence
CCGGCCAACACGTGGTATTAATAGCTAAGATTACTATATCGACG	3.22 log2 normalized fluorescence
CCGGCTGACACGTTGTTTTAATAGCTAAGATTACTATATCGACG	3.22 log2 normalized fluorescence
CCGGCTGACACGTAGCATTAATAGCTAAGATTACTATATCGACG	1.7 log2 normalized fluorescence
CCGGCCTACACGTGGTGTTAATAGCTAAGATTACTATATCGACG	3.19 log2 normalized fluorescence
CCGGCAACCACGTGGTATTAATAGCTAAGATTACTATATCGACG	3.15 log2 normalized fluorescence
CCGGCTGACACGTGCCATTAATAGCTAAGATTACTATATCGACG	3 log2 normalized fluorescence
CCGGCTGACATACAGTATTAATAGCTAAGATTACTATATCGACG	0.345 log2 normalized fluorescence
CCGGCTGAACAAAGGTATTAATAGCTAAGATTACTATATCGACG	-0.6 log2 normalized fluorescence
CCGGCTGACACGCGGTCTTAATAGCTAAGATTACTATATCGACG	3.32 log2 normalized fluorescence
CCGGCTGACTCCGCGTATTAATAGCTAAGATTACTATATCGACG	-0.516 log2 normalized fluorescence
CCGGCTGAAGTTATGTATTAATAGCTAAGATTACTATATCGACG	-0.594 log2 normalized fluorescence
CCGGCTGAAACGTGGAATTAATAGCTAAGATTACTATATCGACG	2.54 log2 normalized fluorescence
CCGGCTGACGCAGGGTATTAATAGCTAAGATTACTATATCGACG	-0.104 log2 normalized fluorescence
CCGGCTGAAGAACCGTATTAATAGCTAAGATTACTATATCGACG	-0.66 log2 normalized fluorescence
CCGGCTCTCACGTGGTCTTAATAGCTAAGATTACTATATCGACG	3.06 log2 normalized fluorescence
CCGGCGCGCACGTGGTATTAATAGCTAAGATTACTATATCGACG	3.39 log2 normalized fluorescence

Sequence	binding signal
CCGGCATAGTATACAATTTAATAGCTAAGATTACTATATCGACG	0.0214 log2 normalized fluorescence
CCGGCAGACACGTGGTATTAATAGCTAAGATTACTATATCGACG	3.08 log2 normalized fluorescence
CCGGCTGATGAACAGTATTAATAGCTAAGATTACTATATCGACG	-0.468 log2 normalized fluorescence
CCGGCTGAGAGCGCGTATTAATAGCTAAGATTACTATATCGACG	-0.456 log2 normalized fluorescence
CCGGCTGAGGAGGCGTATTAATAGCTAAGATTACTATATCGACG	-0.734 log2 normalized fluorescence
CCGGCTGACACGTGTTATTAATAGCTAAGATTACTATATCGACG	3.29 log2 normalized fluorescence
CCGGCCGGCACGTGGTATTAATAGCTAAGATTACTATATCGACG	3.27 log2 normalized fluorescence
CCGGCTGACCGCCGGTATTAATAGCTAAGATTACTATATCGACG	-0.241 log2 normalized fluorescence
CCGGCTAGCACGTGTTTTTAATAGCTAAGATTACTATATCGACG	3.52 log2 normalized fluorescence
CCGGCTGACACGTGGCCTTAATAGCTAAGATTACTATATCGACG	3.37 log2 normalized fluorescence
CCGGCTGAGCACTGGTATTAATAGCTAAGATTACTATATCGACG	-0.181 log2 normalized fluorescence
CCGGCTGACGATCTGTATTAATAGCTAAGATTACTATATCGACG	-0.62 log2 normalized fluorescence
CCGGCTACTATGCCATGTTAATAGCTAAGATTACTATATCGACG	0.457 log2 normalized fluorescence
CCGGCTGAACTCATGTATTAATAGCTAAGATTACTATATCGACG	1.71 log2 normalized fluorescence
CCGGCTTACACGTGGTTTTAATAGCTAAGATTACTATATCGACG	3.22 log2 normalized fluorescence
CCGGCTAACACGTTGTATTAATAGCTAAGATTACTATATCGACG	3.12 log2 normalized fluorescence
CCGGCTGACCTGCTGTATTAATAGCTAAGATTACTATATCGACG	0.214 log2 normalized fluorescence
CCGGCTGACTCGTGCTATTAATAGCTAAGATTACTATATCGACG	3.13 log2 normalized fluorescence
CCGGCCCTCACGTGGTATTAATAGCTAAGATTACTATATCGACG	3.26 log2 normalized fluorescence
CCGGCTGATGGTCTGTATTAATAGCTAAGATTACTATATCGACG	0.348 log2 normalized fluorescence
CCGGCTGACACGTGACTTTAATAGCTAAGATTACTATATCGACG	3.21 log2 normalized fluorescence
CCGGCTGAGTGGCTGTATTAATAGCTAAGATTACTATATCGACG	0.1 log2 normalized fluorescence
CCGGCTCTTACGTGGTATTAATAGCTAAGATTACTATATCGACG	0.802 log2 normalized fluorescence
CCGGCTGACACACGTTATTAATAGCTAAGATTACTATATCGACG	2.37 log2 normalized fluorescence
CCGGCTGATAGGAGGTATTAATAGCTAAGATTACTATATCGACG	-0.743 log2 normalized fluorescence
CCGGCCTCCACGTGGTATTAATAGCTAAGATTACTATATCGACG	2.94 log2 normalized fluorescence
CCGGCTGACACGTGGTATTAATAGCTAAGATTACTATATCGACG	3.19 log2 normalized fluorescence
